Screens deposited in PubChem BioAssay by National Center for Advancing Translational Sciences (NCATS).
Methyltransferases: Primary Screen for Target Class Profiling of Small Molecule Inhibitors of Methyltransferases; purified enzyme, MTase-Glo SAH luminescence; stronger effect = lower value; calls only at 40 µM; 25,000 compounds, 3.9% hits; call rule not given here
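Each enzyme was reacted with SAM and its substrate, with compounds tested once at 40 uM; SAH formed was read by MTase-Glo luminescence.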
MTase-Glo ctr: Counterscreen for Target Class Profiling of Small Molecule Inhibitors of Methyltransferases. shares compounds with Methyltransferases. MTase-Glo coupled enzymes, SAH conversion luminescence, no MTase. Potency, µM (highest dose often 57.3 µM), actives largely listed as inhibitors. 180 compounds, 6% hits. AID 1745851, 2022; active = well fitted inhibition curve with a large enough effect
Each line names hits and unclear results; the compound was inactive in the other large screens (follow-up assays come after a bar, where shown); ! = not confirmed by another sample. This excerpt belongs to a sample that is enriched for hits.

Cc1ccc(NC(=O)c2cc3n(n2)CC(C)(C(=O)NC2CCCCCC2)N(C)C3=O)cc1 (stereo unspecified)	none
CCCn1c(C)cnc1CC1CCN(C(=O)NCc2ccc(OC)cc2)C1 (stereo unspecified)	Methyltransferases active | MTase-Glo ctr inactive
Cc1noc(C)c1-c1cc(-c2ccc(CN(C)C)cc2)cn2cncc12	Methyltransferases active | MTase-Glo ctr inactive
CCCCN1C(=O)c2cc(C(=O)NCc3cccs3)nn2CC1(C)C(=O)NC1CCCC1 (stereo unspecified)	none
COC(=O)NCCNC(=O)c1cccc(-c2ccc(SC)cc2)c1	none
CNC(=O)c1ccccc1Nc1nc(Nc2ccc3c(c2OC)CCCC(N2CCN(CCO)CC2)C3)ncc1Cl (stereo unspecified)	Methyltransferases active
O=[S+]1([O-])NC2(CCCN(Cc3c(F)cccc3Cl)C2)COc2ccccc21 (stereo unspecified)	Methyltransferases active | MTase-Glo ctr inactive
COc1ccc(OC)c2c1cc1n2CC(C)(C(=O)NC2CCCCC2C)N(Cc2cccnc2)C1=O (stereo unspecified)	none
COc1cccc(CNC(=O)c2c(C)noc2-c2ccccc2OC)c1	none
Cc1ccc(N2C(=O)c3ccccc3CC2(C)C(=O)NCc2ccccc2)cc1 (stereo unspecified)	none
Cc1ccc(NC(=O)N2Cc3c(sc4c3CCCC4)-n3cccc3C2c2cc(F)cc(F)c2)cc1F (stereo unspecified)	none
CC(=O)Nc1c2n(c3ccc(F)cc13)CC(C)(C(=O)NCCC(C)C)N(C1CCCCCC1)C2=O (stereo unspecified)	none
Cc1cc2c(cc3n2CC(C)(C(=O)NC2CCCCC2)N(Cc2ccccc2F)C3=O)o1 (stereo unspecified)	none
O=C(/C=C/c1ccc(O)cc1)OC[C@]12O[C@H]1[C@@H](O)[C@@H]1C=CO[C@@H](O[C@@H]3O[C@H](CO)[C@@H](O)[C@H](O)[C@H]3O)[C@@H]12	none
NCc1ccc(Nc2ncc(F)c(Nc3ccccc3)n2)cc1	none
CCCN1C(=O)c2c(C(=O)NCCC(C)C)ncn2CC1(C)C(=O)NCc1ccc(F)cc1 (stereo unspecified)	none
Cc1cc2c(cc3n2CC(C)(C(=O)NC2CCCCCC2)N(C2CCCCC2)C3=O)o1 (stereo unspecified)	none
CC1(C(=O)NC2CCCCCC2)Cn2c(ccc2-c2ccco2)C(=O)N1Cc1cccnc1 (stereo unspecified)	none
CCCN1C(=O)c2c(C(=O)NCc3ccc(SC)cc3)ncn2CC1(C)C(=O)NCCC(C)C (stereo unspecified)	none
CCc1ccc(S(=O)(=O)c2nnn3c2nc(NCc2cccc(OC)c2)c2ccccc23)cc1	none
COc1ccccc1CCNC(=O)c1cc2n(n1)CC(C)(C(=O)NCc1ccc(F)cc1)N(C)C2=O (stereo unspecified)	none
CCCNC(=O)N1Cc2c(sc3c2CCCC3)-n2cccc2C1c1ccc(OCC)cc1 (stereo unspecified)	none
CC(C)OCCCn1c(=O)c2cc(Cl)ccc2n2c(SCc3ccccc3)nnc12	none
CCOc1ccccc1CN1C(=O)c2nc3ccccc3n2CC1(C)C(=O)NCc1ccccc1 (stereo unspecified)	none
O=C(Nc1ccc(F)cc1F)N1Cc2c(sc3c2CCCC3)-n2cccc2C1c1ccccc1 (stereo unspecified)	none
CC(C)(C)Cn1c(N)nc2ccc(-c3[nH]c(C(C)(C)C)nc3-c3ccc(F)cc3)nc21	Methyltransferases active
Cc1ccc(CNC(=O)Cn2nc3n(CCC(C)C)c(=O)c4ccc(C(=O)NC(C)C)cc4n3c2=O)cc1	none
CC(C)CCn1c(=O)c2ccccc2n2c(=O)n(CC(=O)Nc3ccc(F)cc3)nc12	none
CCN(CC)c1nc2c(-c3ccc(F)cc3)nnn2c2ccccc12	none
CNCCN(C)Cc1cn[nH]c1-c1ccc(OC2CC(OCCC3CCOCC3)C2)cc1 (stereo unspecified)	Methyltransferases active
Cc1ccc(CSc2nnc3n(CC(C)C)c(=O)c4ccccc4n23)cc1	none
C/C=C/c1ccc(O[C@@H]2O[C@H](CO)[C@@H](O)[C@H](O)[C@H]2O)c(OC)c1	none
O=C(Cn1ccc2cc(S(=O)(=O)N3CCCCC3)ccc21)NCc1ccc(Cl)cc1	none
Cc1ccc(Nc2ccn3c(=O)n(CC(=O)Nc4cc(F)cc(F)c4)nc3n2)cc1	none
COc1ccc(N2C(=O)c3ccc(-c4ccco4)n3CC2(C)C(=O)NCc2ccc(Cl)cc2)cc1OC (stereo unspecified)	none
Cn1cc(-c2ccc3ncc(Cc4ccc5ncccc5c4)n3n2)cn1	none
O=S(=O)(c1ccccc1)c1nnn2c1nc(NC1CCN(Cc3ccccc3)CC1)c1cc(Cl)ccc12	none
CC1(C)CC[C@]2(C(=O)O[C@@H]3O[C@H](CO)[C@@H](O)[C@H](O)[C@H]3O)CC[C@]3(C)C(=CCC4[C@@]5(C)CC[C@H](O[C@@H]6O[C@H](C(=O)O)[C@H](O)[C@H](O)[C@H]6O)C(C)(C)C5CC[C@]43C)[C@@H]2C1 (stereo partly specified)	Methyltransferases active
COc1cccc(CNC(=O)Cn2c(=O)oc3cc(S(=O)(=O)NCc4ccccc4)ccc32)c1	none
COc1ccc(-c2nnc(-c3ccccc3)o2)cc1S(=O)(=O)N1CCCc2ccccc21	none
CCc1ccc(S(=O)(=O)c2nnn3c2nc(NCCC(C)C)c2ccccc23)cc1	none
CCN1C(=O)c2cc(C(=O)Nc3cc(C)cc(C)c3)nn2CC1(C)C(=O)NC1CCCC1 (stereo unspecified)	none
COc1ccc(-c2c(C(F)(F)F)oc3cc(OC(C)C(=O)OC4CCCCC4)ccc3c2=O)cc1OC (stereo unspecified)	none
Cc1ccc(C(=O)Cn2nc3n(CC(C)C)c(=O)c4ccc(C(=O)NC(C)C)cc4n3c2=O)cc1	none
Cc1ccc(C)c(N2C(=O)c3cc4sccc4n3CC2(C)C(=O)NC2CCCCCC2)c1 (stereo unspecified)	none
COCc1cc(NCCCNc2cccnc2)ncn1	Methyltransferases active | MTase-Glo ctr inactive
Cc1nc([C@](C)(O)CO)sc1-c1cnc(N)c(O[C@H](C)c2cc(F)ccc2-n2nccn2)c1	Methyltransferases active
C=C1C(=O)O[C@@H]2/C=C(\C)CC/C=C(/C=O)[C@H](OC)[C@@H](OC(=O)C(C)C)[C@@H]12	none
CCCN1C(=O)c2c(C(=O)NCc3ccccc3OC)ncn2CC1(C)C(=O)NC1CCCC1 (stereo unspecified)	none
CN(CCN1CCCCCC1)C(=O)c1cc(COc2ccccc2)[nH]n1	none
O=C(CCc1nnc2n(Cc3ccccc3Cl)c(=O)c3ccccc3n12)NCCc1ccccc1	none
C[S+](=O)([O-])N1CCC(Cn2ccc3c(N4CCOCC4)nc(-c4cccc5[nH]ncc45)cc32)CC1	Methyltransferases active | MTase-Glo ctr inactive
CC(C)Cn1c(=O)c2cc(F)ccc2n2c(SCc3ccccc3F)nnc12	none
CCCn1c(=O)c2ccc(C(=O)NC3CCCCC3)cc2n2c(SCc3cccc(OC)c3)nnc12	none
Cc1ccc(N2C(=O)c3nc4ccccc4n3CC2(C)C(=O)NC2CCCCCC2)cc1 (stereo unspecified)	none
COc1ccc(OCc2cc(C(=O)NC(CO)C(C)C)no2)c2ccccc12 (stereo unspecified)	Methyltransferases active | MTase-Glo ctr inactive
CC1(C(=O)NCc2ccc(Cl)cc2)Cn2c(ccc2-c2ccco2)C(=O)N1Cc1ccccc1 (stereo unspecified)	none
CC(=O)O[C@@H]1[C@@H](OC(C)=O)[C@H](C)O[C@@H](O[C@H]2[C@@H]3C=CO[C@@H](O[C@@H]4O[C@H](CO)[C@@H](O)[C@H](O)[C@H]4O)[C@@H]3[C@@]3(CO)O[C@@H]23)[C@@H]1OC(=O)/C=C/c1ccccc1	none
c1cn2cc(-c3ccc4cn[nH]c4c3)nc(Nc3ccc(N4CCOCC4)cc3)c2n1	Methyltransferases active
COCCCNC(=O)C1(C)Cn2nc(-c3ccccc3)cc2C(=O)N1c1cccc(SC)c1 (stereo unspecified)	none
NC(N)=NC(=O)c1nc(Cl)c(N2CCCCCC2)nc1N	none
Cc1ccc(N2C(=O)CSc3c(c4ccccc4n3C)C2C(=O)NCCC(C)C)cc1Cl (stereo unspecified)	none
O=C(Cn1nc2n(Cc3ccc(F)cc3)c(=O)c3ccccc3n2c1=O)Nc1ccc2c(c1)OCO2	none
Cc1ccc(CCNC(=O)CCn2ccc3cc(S(=O)(=O)N4CCC(C)CC4)ccc32)cc1	none
CC(C)OCCCNC(=O)CCc1nnc2n(Cc3ccc(F)cc3)c(=O)c3ccccc3n12	none
